# From ChEMBL document CHEMBL4513216, “Probing the Open Global Health Chemical Diversity Library for Multistage-Active Starting Points for Next-Generation Antimalarials” (ACS Infect Dis, 2020)
# About 8,600 (12%) of roughly 69,000 compounds showed an effect of 50% or more. What follows is part of a selection rich in strong results, with near analogues and random picks from the rest.
# Tested on: Plasmodium berghei
# Test: Screen against P. berghei liver stage (PbLuc), transformed with Luciferase, at 10uM
# Format: functional, HepG2
# Details: tested at 10 uM
row,Structure (SMILES),INHIBITION
1,Fc1cccc(CNCC2OCCc3cn(CC4CCOCC4)nc32)c1 (stereo unspecified),68.4%
2,CCCC(C)N(C)Cc1nnc(-c2ccco2)o1 (stereo unspecified),26.9%
3,CN1CC(C(=O)NC2(c3cccc(F)c3)CCOCC2)CC1=O (stereo unspecified),-36%
4,Cc1cc(CN2CCN(C(=O)NCc3cccs3)CC2)on1,14.1%
5,CCc1nc(C2CCCN(C(=O)c3cnn(CC)c3)C2)no1 (stereo unspecified),-8.69%
6,Cn1cc(CN2CCO[C@@H]3CN(Cc4ccoc4)C[C@@H]3C2)cn1,-18.4%
7,Cc1ccc(CN2CCC3(CCCN3S(C)(=O)=O)CC2)s1,25.8%
8,CCC(=O)N1CCN(C(=O)Cn2cccn2)CC1,27.45%
9,Cc1ncc2c(n1)CN(CC(=O)Nc1nnc(C)s1)CC2,34.7%
10,O=C1CCC2(CCN(c3ncc(F)cn3)CC2)N1Cc1ccncc1,35.8%
11,CN(CCO)C[C@@H]1CN(C(=O)c2cccc(OC(F)F)c2)C[C@@H]1CO,3.19%
12,O=C(NCC(=O)N1CCCC1)c1nc(Cc2c(Cl)cccc2Cl)no1,-32.8%
13,O=C(CN1CCN(C(=O)c2ccccc2)CC1)Nc1ccc(Br)cn1,47.3%
14,O=C1CC2(CCCC2)CC(=O)N1Cc1nccs1,28.4%
15,O=C(O)c1c(-c2cncnc2)ncc2c1CCN(CC1CCOC1)C2 (stereo unspecified),43%
16,Cc1ccc(N2CC[C@H]3O[C@H](C(=O)NCc4ccco4)CC[C@H]32)nn1,31.1%
17,Cc1nn(C)cc1S(=O)(=O)NCC(C)Cn1cc(Cl)cn1 (stereo unspecified),18.4%
18,Cc1ccccc1CC(C)NCc1c(C)nn(C)c1N1CCOCC1 (stereo unspecified),13.5%
19,COc1ccc(C(=O)N2CCCS2(=O)=O)cc1,-11.4%
20,O=C(CN1CCCC(Cn2cncn2)C1)Nc1cccnc1 (stereo unspecified),-43.9%
21,O=C(c1ncccn1)N1CCC[C@]2(C[C@H](OCC3CC3)CO2)C1,40.4%
22,COCC1CN(C(=O)CNC(C)=O)Cc2ncnn2C1 (stereo unspecified),6.8%
23,Cc1noc(C(C)Nc2ccc(N3CCOCC3)cc2C)n1 (stereo unspecified),23.1%
24,COCc1cc(O)nc(C2CCCN(Cc3cc(OC)ccc3F)C2)n1 (stereo unspecified),52.3%
25,O=C(CN1CCOC(CNc2cccnn2)C1)NCc1cccs1 (stereo unspecified),36.55%
26,Cc1nc(C)c(CNC(=O)N2CCN(c3ccc(Cl)cn3)CC2)s1,95.4%

row,Structure (SMILES),INHIBITION
1,CC(=O)N1CCCC1c1cc(N2CCN(CC3CC3)CC2)cc(C)n1 (stereo unspecified),45.6%
2,O=C(CCOc1ccccc1F)N1CCCC(n2cncn2)C1 (stereo unspecified),36.065%
3,CCN(CC)c1nc(O)cc(C(C)n2ncc3ccccc3c2=O)n1 (stereo unspecified),0.45%
4,CC(C)N1CCC2(C=C(C(=O)N(C)C)c3ccccc32)CC1,-41.6%
5,Cc1cnn(CC2CN(Cc3nc4ccccc4n3C)CCO2)c1 (stereo unspecified),-43.6%
6,Cn1ccnc1N1CCN(C(=O)Cc2ccc(F)cc2)CC1,0%
7,CCN(Cc1ccoc1)C(=O)Nc1ccccc1CN(C)C(C)=O,6.99%
8,FC(F)COc1ccccc1NCc1nnsc1Cl,8.9%
9,O[C@H]1Cc2ccccc2[C@H]1n1ccnc1-c1cc2n(n1)CCNC2,67.6%
10,COCCN(Cc1ccc(F)cc1Cl)C(=O)c1cnn(C)c1C,80.2%
11,O=C(CCCc1cn[nH]c1)N1C[C@@H](CN2CCCCCC2)[C@@H](CO)C1,52.2%
12,c1ccc(-c2nc(CN3CCn4c(nnc4C4CC4)C3)co2)cc1,-40.2%
13,CCC(=O)NC1CCN(c2cccc(OC(F)(F)F)c2)C1=O (stereo unspecified),40.6%
14,CC(C)CC(=O)Nc1cccc(CNCc2cccs2)c1,52.1%
15,Cc1cnc(C)c(N2CCN(CC3CCCO3)CC2)n1 (stereo unspecified),4.93%
16,Cc1nc(-c2cccc(C(=O)O)c2)c[nH]1,-34.8%
17,Cc1csc2c(N3CCC(NCCCc4ccncc4)CC3)ncnc12,43.5%
18,O=C1CCN(C(=O)c2ncoc2-c2ccco2)c2ncccc2N1,15.1%
19,Cn1cc(C2CCCN2C(=O)CCCOc2ccccc2F)cn1 (stereo unspecified),0.914%
20,COc1ccc(CN2CCOC3(CCCN(C(C)=O)C3)C2)cc1 (stereo unspecified),7.31%
21,Cc1cc(CN(C)CC2CCCN(CCc3ccc(Cl)cc3)C2)[nH]n1 (stereo unspecified),86.6%
22,CCSCCC(C)N(C)C(=O)c1cc(C)on1 (stereo unspecified),-93.6%
23,CN(CC1(CO)CCC1)C(=O)C1CCC(=O)N(Cc2ccc(Cl)cc2)C1 (stereo unspecified),49%
24,Cc1csc(C(Cc2cccs2)NCc2cc3c(cc2C)OCO3)n1 (stereo unspecified),45.45%
25,O=C(c1ccco1)N1CC[C@@H]2O[C@@H](COCC3CCOCC3)CC[C@@H]21,68.9%
